Data published in ChEMBL document CHEMBL3988442, “University of Dundee, Small-Polar-MMV Screening Library” (2021).

Biological target: T1, Proteasome subunit beta (Trypanosoma cruzi) (UniProt O96673)
T1 sequence (whole entry): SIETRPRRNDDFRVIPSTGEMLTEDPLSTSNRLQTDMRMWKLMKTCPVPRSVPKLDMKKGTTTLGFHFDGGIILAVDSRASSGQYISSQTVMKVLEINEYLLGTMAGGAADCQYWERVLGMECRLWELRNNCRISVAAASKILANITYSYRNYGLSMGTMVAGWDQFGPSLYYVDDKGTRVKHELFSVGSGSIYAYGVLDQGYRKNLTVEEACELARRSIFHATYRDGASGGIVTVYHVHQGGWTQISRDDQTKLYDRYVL
Assay: Trypanosoma cruzi proteasome chymotrypsin-like activity (TcProtChymo) assay. Note: in the data most compounds retested in dose-response had high values.
Format: functional
Design: scale not given: direction of the effect not stated beside the values
Settings: 9.37 µM

First: N#Cc1ccc(N2CCN(C(=O)c3cc(C4CC4)[nH]n3)CC2)c(F)c1
Second: Cn1nc(C2CCN(C(=O)Cc3cccc(F)c3)CC2)c2cccnc21
The Percent Effect of the first is lower: -0.179% for the first, 6.71% for the second.

Compared with CNS(=O)(=O)c1ccc(C(=O)N2CCCC2c2ccccc2)o1 (configuration not stated), NC(=O)C1(Cc2ccccc2-c2ccccc2)CCCN(CC2CC2)C1 (configuration not stated) is higher in Percent Effect: -2.96% for the first, 5.2% for the second.

First: CC(=O)c1c(F)cccc1N1CCC(CS(N)(=O)=O)CC1
Second: CN1N=C(C(=O)Nc2cc(F)ccc2OCC2CCCO2)CCC1=O (configuration not stated)
The Percent Effect of the first is higher: 10.4% for the first, 6.25% for the second.

Going from Cc1ccc(CC(=O)NC(C)C(=O)N2CCS(=O)(=O)CC2)cc1 (configuration not stated) to CC(C)C(=O)N1CCN(C(=O)CCc2nnc(-c3ccccc3)o2)CC1, the Percent Effect falls from 10.2% to 0.901%.

Compared with CCN(C(c1cccnc1)c1ccc2c(c1)CCO2)S(C)(=O)=O (configuration not stated), CCNC(c1cccnc1)c1cc(C)cc(C)c1 (configuration not stated) is higher in Percent Effect: 3.17% for the first, 5.83% for the second.

Compared with CCOCCCC(=O)NCCC(=O)N1CCN(c2ccccn2)CC1, O=C(CN1CCCC(O)C1)NC(=O)NCc1cccs1 (configuration not stated) is lower in Percent Effect: 13.3% for the first, 11.8% for the second.

Going from CCOc1ccc(C(=O)NS(=O)(=O)c2cncc(Br)c2)cc1OC to COC(=O)c1ccc2ccn(CC3CCCO3)c(=O)c2c1 (configuration not stated), the Percent Effect rises from 0.517% to 16.3%.

Compared with c1ncn(CC2CCCCN2Cc2noc(C3CC3)n2)n1 (configuration not stated), O=C(Cn1cnnn1)N1CCCCC1Cn1cccn1 (configuration not stated) is lower in Percent Effect: 16.4% for the first, 0.901% for the second.

First: CC(C(=O)Nc1cccc(N2CCCCC2)c1)n1cncn1 (configuration not stated)
Second: Cn1cc(CN2CCn3cc(CNC(=O)C4CCC4)nc3C2)cn1
The Percent Effect of the first is higher: 10.3% for the first, 7.69% for the second.

First: O=C(C1CC1)N1CCC(c2nc(O)c3c(n2)CCN(C2CCCC2)C3)C1 (configuration not stated)
Second: CO[C@H]1CN(C(=O)c2ccc3oc(C)cc3c2)CC[C@@]12CCCO2
The Percent Effect of the first is lower: 5.55% for the first, 5.77% for the second.

Going from CC(Cn1cccn1)NCc1nc(-c2cccc(Cl)c2)no1 (configuration not stated) to O=C(NCC1CC1)C1=NOC2(CCN(Cc3ccc4c(c3)OCO4)C2)C1 (configuration not stated), the Percent Effect rises from 5.33% to 11.1%.

O=C(NC[C@@H]1CCCN1)c1cc(COc2cccc(C(F)(F)F)c2)[nH]n1 gave a Percent Effect of 6.32%.

Species: Homo sapiens
Assay: To identify inhibition of the IFN signalling (Jak-Stat) pathway via expression of an eGFP reporter gene under the control of an IFN-stimulated response element (ISRE) containing MxA promoter.
Format: functional
Design: scale not given: direction of the effect not stated beside the values
Settings: 30 µM

First: Cn1c(NCC(O)c2ccc(F)cc2F)c(C#N)c(=O)n(C)c1=O (configuration not stated)
Second: CN1N=C(C(=O)Nc2cc(F)ccc2OCC2CCCO2)CCC1=O (configuration not stated)
The Percent Effect of the first is higher: -3.56% for the first, -6.34% for the second.

First: CC(CNC(=O)N1CCSCC1)Cc1cccs1 (configuration not stated)
Second: O=C(CN1CCCC(O)C1)NC(=O)NCc1cccs1 (configuration not stated)
The Percent Effect of the first is lower: 1.53% for the first, 15.4% for the second.

First: NC(=O)COc1cccc(C(=O)N2CCCC(n3ccnc3)C2)c1 (configuration not stated)
Second: O=C(c1ccccc1OCC1CC1)N1CCCC(n2ccnc2)C1 (configuration not stated)
The Percent Effect of the first is higher: -2.06% for the first, -14% for the second.

First: CCC(O)CNC(=O)c1coc(COc2ccc3sc(C)nc3c2)n1 (configuration not stated)
Second: O=C(NC[C@@H]1CCCN1)c1cc(COc2cccc(C(F)(F)F)c2)[nH]n1
The Percent Effect of the first is higher: 50% for the first, -13.9% for the second.

Going from CCNC(=O)N1CCC2(C1)c1ccccc1S(=O)(=O)N2CCC(C)C (configuration not stated) to Cc1ccc(CC(=O)NC(C)C(=O)N2CCS(=O)(=O)CC2)cc1 (configuration not stated), the Percent Effect rises from -14.8% to 1.44%.

Compared with Cc1ccc(C(CNCc2cnn(C(C)C)c2)N2CCOCC2)s1 (configuration not stated), CCN1CCC(c2nc3ccc(NC(C)C)cn3n2)CC1 is lower in Percent Effect: -8.39% for the first, -12.5% for the second.

First: COc1cccc(C(=O)Nc2cc(CC(C)C)nn2C)c1
Second: CCOc1ccc(C(=O)NS(=O)(=O)c2cncc(Br)c2)cc1OC
The Percent Effect of the first is higher: 11% for the first, 2.53% for the second.

First: Cc1cc(F)ccc1CN1CCCC2(C1)OCCO2
Second: CO[C@H]1CN(C(=O)c2ccc3oc(C)cc3c2)CC[C@@]12CCCO2
The Percent Effect of the first is higher: 1.71% for the first, -10.3% for the second.

Compared with CCN(Cc1ccco1)C(=O)Nc1cc(C(F)(F)F)c[nH]c1=O, COC(=O)c1ccc2ccn(CC3CCCO3)c(=O)c2c1 (configuration not stated) is higher in Percent Effect: -6.49% for the first, 6.29% for the second.

Going from Cn1nc(CNC(=O)NCc2ccc(Cl)cc2)c2c1CCOC2 to Cn1nc(C2CCN(C(=O)Cc3cccc(F)c3)CC2)c2cccnc21, the Percent Effect falls from 20.2% to 14.9%.

Going from O=C(NCC(Cc1cccc(F)c1)N1CCCC1=O)c1ccccc1 (configuration not stated) to CNS(=O)(=O)c1ccc(C(=O)N2CCCC2c2ccccc2)o1 (configuration not stated), the Percent Effect falls from 6.32% to -6.57%.

Going from CSCC(C)(O)CNC(=O)c1ccc(Br)cc1F (configuration not stated) to CC(=O)c1c(F)cccc1N1CCC(CS(N)(=O)=O)CC1, the Percent Effect rises from -2.21% to 3.02%.

Compared with COc1ccc(Oc2cncc(C3CCCN3C(C)=O)n2)cc1 (configuration not stated), CCN(C(c1cccnc1)c1ccc2c(c1)CCO2)S(C)(=O)=O (configuration not stated) is lower in Percent Effect: 15.2% for the first, 4.95% for the second.

First: CCn1nc(C)c(CNC(=O)c2cn(CCC3CCCCN3)nn2)c1C (configuration not stated)
Second: Cn1cc(CN2CCn3cc(CNC(=O)C4CCC4)nc3C2)cn1
The Percent Effect of the first is lower: -25.2% for the first, 0.15% for the second.

Compared with N#Cc1ccc(N2CCN(C(=O)c3cc(C4CC4)[nH]n3)CC2)c(F)c1, CCOCCCC(=O)NCCC(=O)N1CCN(c2ccccn2)CC1 is lower in Percent Effect: 7.83% for the first, 2.43% for the second.

Compared with c1ncn(CC2CCCCN2Cc2noc(C3CC3)n2)n1 (configuration not stated), O=C(Cn1cnnn1)N1CCCCC1Cn1cccn1 (configuration not stated) is higher in Percent Effect: 6.6% for the first, 25.2% for the second.

Going from CC(C)C(=O)N1CCN(C(=O)CCc2nnc(-c3ccccc3)o2)CC1 to NC(=O)C1(Cc2ccccc2-c2ccccc2)CCCN(CC2CC2)C1 (configuration not stated), the Percent Effect falls from 16.1% to -4.55%.

Going from CCNC(c1cccnc1)c1cc(C)cc(C)c1 (configuration not stated) to CC(Cn1cccn1)NCc1nc(-c2cccc(Cl)c2)no1 (configuration not stated), the Percent Effect rises from -28.2% to 11.7%.

First: CC(C(=O)Nc1cccc(N2CCCCC2)c1)n1cncn1 (configuration not stated)
Second: O=C(C1CC1)N1CCC(c2nc(O)c3c(n2)CCN(C2CCCC2)C3)C1 (configuration not stated)
The Percent Effect of the first is lower: 0.641% for the first, 11.8% for the second.

Work on O=C(NCC1CC1)C1=NOC2(CCN(Cc3ccc4c(c3)OCO4)C2)C1 (configuration not stated) yielded a Percent Effect of 0.899%.
